# From PubChem BioAssay (Tox21)
# A number with no mark means an inactive call. Results filed as inconclusive are left out. Where a call stands in place of a potency, no number is given. Active and inactive are the calls of the source. Unless noted, the call rests on the fitted dose curve; in most records, active means well fitted curve in the direction sought with a large enough effect in the repeat runs; inconclusive means weak or mixed curves; inactive means no such curve, though single readings can be large; an effect the other way counts as inactive or inconclusive.
# Assays:
# [1] = qHTS assay to identify small molecule antagonists of the androgen receptor (AR) signaling pathway using the MDA cell line in the presence of 0.5 nM R1881 - cell viability counter screen (AID 1259242); further: nearly all actives have a fitted effect of over 45% in size
# In short: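 Counter screen for cytotoxicity run in the same wells as the AR antagonist reporter screen: MDA-kb2 cells were treated 16 hr with test compounds and 0.5 nM R1881, then live-cell protease activity was measured by fluorescence.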
# [2] = qHTS assay to identify small molecule HDAC inhibitors (AID 1259364); further: nearly all actives have a fitted effect of over 45% in size; further: potency means the concentration at half of the fitted maximal effect
# In short: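 Luminescence from a cell-permeant luminogenic class I/II HDAC substrate reports endogenous deacetylase activity in intact HCT-116 cells treated with compounds for 2 h.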
# [3] = qHTS assay to identify small molecule HDAC inhibitors - cell viability counter screen (AID 1259365); further: series mostly up to about 92 µM; nearly all actives have a fitted effect of over 50% in size
# In short: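 Wild-type HCT-116 cells were seeded at 1,500 per well, incubated overnight at 37 C, then exposed to compounds in DMSO for 2hr. Viability was read by CellTiter-Glo luminescence after 30min at room temperature.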
# [4] = qHTS assay to identify small molecule agonists of the sonic hedgehog signaling (Shh) pathway - cell viability counter screen (AID 1259366); further: nearly all actives have a fitted effect of over 50% in size; further: potency means the concentration at half of the fitted maximal effect
# In short: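 NIH/3T3-derived 3T3 Gli1-Luc cells (stable Gli1-responsive firefly luciferase reporter) were seeded, rested 4 hr at 37 C/5% CO2, then exposed to compounds in DMSO for 24 hr; viability was read by CellTiter-Fluor fluorescence in the same wells.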
# [5] = qHTS assay to identify small molecule antagonists of the sonic hedgehog signaling (Shh) pathway - cell viability counter screen (AID 1259367); further: nearly all actives have a fitted effect of over 55% in size; further: potency means the concentration at half of the fitted maximal effect
# In short: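 Seed 3T3 Gli1-Luc cells at 2,000 per well; incubate 4 hr; add compound in DMSO, then conditioned medium; incubate at 37C with 5% CO2; add CellTiter-Fluor after 23 hr; read fluorescence 1 hr later.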
# [6] = qHTS assay to identify small molecule agonists of the sonic hedgehog signaling (Shh) pathway (AID 1259368; calls by dose curve; further: series mostly up to about 92 µM; nearly all actives have a fitted effect of over 15% in size)
# In short: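 3T3Gli1-Luc (NIH/3T3 clone, stable Gli1-Luc); 4 hr pre-incubation, then cpd in DMSO 24 hr, 37 C/5% CO2; luciferase reagent 30 min RT; luminescence.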
# [7] = qHTS assay to identify small molecule antagonists of the sonic hedgehog signaling (Shh) pathway (AID 1259369; calls by dose curve; further: nearly all actives have a fitted effect of over 45% in size; further: potency means the concentration at half of the fitted maximal effect)
# In short: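 3T3Gli1-Luc, conditioned-medium-stimulated, 24hr cpd, 37C/5% CO2; Gli1-driven firefly Luc luminescence after 30min RT with luciferase reagent. Cells plated 4hr before cpd.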
# [8] = target: Estrogen receptor beta (Homo sapiens) (UniProt Q92731); experiment: qHTS assay to identify small molecule agonists of the estrogen receptor beta (ER-beta) signaling pathway (AID 1259377; active means well fitted activation curve with a large enough effect in the signal ratio in the repeat runs, not every such curve was filed as active; the % refers to the signal ratio)
# In short: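 ER-beta-UAS-bla HEK293T (GripTite) cells carrying a UAS-driven beta-lactamase reporter, in medium with 2% charcoal-stripped FBS, were exposed to compounds for 16 hr at 37C; LiveBLAzer B/G FRET substrate was then added and fluorescence read after 2 hours at room temperature.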
# [9] = target: Estrogen receptor beta (Homo sapiens) (UniProt Q92731); experiment: qHTS assay to identify small molecule antagonists of the estrogen receptor beta (ER-beta) signaling pathway (AID 1259378; active means well fitted inhibition curve with a large enough effect in the signal ratio in the repeat runs, not every such curve was filed as active; the % refers to the signal ratio; further: potency means the concentration at half of the fitted maximal effect)
# In short: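 ER-beta-UAS-bla HEK293T cells in 2% charcoal-stripped FBS medium treated with compound plus 1nM final 17-beta-estradiol for 16 hr at 37C. Beta-lactamase reporter read by FRET substrate fluorescence after 2 hours at room temperature.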
# [10] = qHTS assay to identify small molecule agonists of the androgen receptor (AR) signaling pathway in the presence of an antagonist - cell viability counter screen (AID 1259379); further: nearly all actives have a fitted effect of over 25% in size; further: potency means the concentration at half of the fitted maximal effect
# In short: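 Cells: MDA-kb2 (MMTV-luc, AR and GR elements), 3,000/well, 5 hr settle. Added: nilutamide 3.0uM final, then compounds (15 conc.). Incubation: 16 hr, 37C, no CO2. Read-out: CellTiter-Fluor, 1 hr, fluorescence.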
# [11] = qHTS assay to identify small molecule antagonists of the estrogen receptor beta (ER-beta) signaling pathway - cell viability counter screen (AID 1259382); further: nearly all actives have a fitted effect of over 55% in size; further: potency means the concentration at half of the fitted maximal effect
# In short: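 Cells: ER-beta-UAS-bla HEK293T, 2,000/well, 2% CS-FBS, 6 hr settle. Cpd + E2 (1nM final), 16 hr, 37C/5% CO2. Bla FRET substrate 2 hr RT, then CellTiter-Glo 30 min RT, luminescence.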
# [12] = qHTS assay to identify small molecule agonists or antagonists of the thyroid stimulating hormone receptor (TSHR) signaling pathway - wild type cell line counter screen (AID 1259384; calls by dose curve)
# In short: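 Wild-type Hek293 cells, 800/well, 18 h at 37C, then compound with Ro20-1724 for 30 min RT. cAMP by HTRF (cAMP-d2/anti-cAMP cryptate), 1 h RT, fluorescence read. 15 concentrations, triplicates.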
# [13] = target: Thyrotropin receptor (Homo sapiens) (UniProt P16473); experiment: qHTS assay to identify small molecule antagonists of the thyroid stimulating hormone receptor (TSHR) signaling pathway (AID 1259385; calls by dose curve; further: nearly all actives have a fitted effect of over 20% in size)
# In short: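 TSHR-HEK293 cells (800/well) plated 18 h, then compounds with Ro20-1724 and TSH at 1.5 ng/mL final, 30 min at room temperature. cAMP quantified by HTRF (cAMP-d2/anti-cAMP-cryptate, 1 h); 15 concentrations in triplicate.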
# [14] = qHTS assay to identify small molecule agonists of the estrogen receptor beta (ER-beta) signaling pathway - cell viability counter screen (AID 1259380); further: nearly all actives have a fitted effect of over 30% in size; further: potency means the concentration at half of the fitted maximal effect
# In short: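 HEK293T ER-beta-UAS-bla; 2% CS-FBS; 6 hr pre-plate, 16 hr cpd at 37C/5% CO2; LiveBLAzer read first, then CellTiter-Glo 30 min RT, luminescence.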
# [15] = target: Estrogen receptor (Homo sapiens) (UniProt P03372); experiment: qHTS assay to identify small molecule agonists of the estrogen receptor alpha (ER-alpha) signaling pathway in the presence of an antagonist (AID 1259383; calls by dose curve; further: nearly all actives have a fitted effect of over 15% in size; further: potency means the concentration at half of the fitted maximal effect; on activation: top concentration of the series differs between compounds)
# In short: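 VM7Luc4E2, endog. ER-alpha + 4×ERE-luc; charcoal-stripped FBS, phenol red-free, 5 d; 24hr plating; +10.0nM ICI-182,780 (final); cpds 15 conc, 22hr, 37C/5% CO2; ONE-Glo luminescence.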
# [16] = target: Androgen receptor (Homo sapiens) (UniProt P10275); experiment: qHTS assay to identify small molecule antagonists of the androgen receptor (AR) signaling pathway using the MDA cell line in the presence of 0.5 nM R1881 (AID 1259243); further: nearly all actives have a fitted effect of over 50% in size; further: potency means the concentration at half of the fitted maximal effect
# In short: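 Luciferase luminescence is the read-out: compounds are tested for suppressing 0.5 nM R1881-driven MMTV reporter activity in MDA-kb2 cells after 16 hr at 37C.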
# [17] = target: Estrogen receptor (Homo sapiens) (UniProt P03372); experiment: qHTS assay to identify small molecule antagonists of the estrogen receptor alpha (ER-alpha) signaling pathway using the BG1 cell line in the presence of 0.1 nM 17-beta-estradiol (AID 1259244); further: nearly all actives have a fitted effect of over 50% in size; further: potency means the concentration at half of the fitted maximal effect
# In short: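 Cells: VM7Luc4E2, endogenous ER-alpha, 4x ERE-luc stable. Pre-culture 5 d, phenol red-free, charcoal-stripped FBS. Plated 24 h, compound + E2 0.1 nM final, 22 h 37C/5% CO2. Readout ONE-Glo luminescence.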
# [18] = target: Androgen receptor (Homo sapiens) (UniProt P10275); experiment: qHTS assay to identify small molecule agonists of the androgen receptor (AR) signaling pathway in the presence of an antagonist (AID 1259381; calls by dose curve; further: nearly all actives have a fitted effect of over 15% in size)
# In short: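 MDA-kb2 cells, 3,000/well, rested 5hr at 37C/0% CO2 → nilutamide 3.0uM final or buffer → compounds, 15 conc. → 16hr at 37C → ONE-Glo, 30min RT → luminescence.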
# Estrogen receptor (Homo sapiens), sequence (P03372 whole entry, looked up): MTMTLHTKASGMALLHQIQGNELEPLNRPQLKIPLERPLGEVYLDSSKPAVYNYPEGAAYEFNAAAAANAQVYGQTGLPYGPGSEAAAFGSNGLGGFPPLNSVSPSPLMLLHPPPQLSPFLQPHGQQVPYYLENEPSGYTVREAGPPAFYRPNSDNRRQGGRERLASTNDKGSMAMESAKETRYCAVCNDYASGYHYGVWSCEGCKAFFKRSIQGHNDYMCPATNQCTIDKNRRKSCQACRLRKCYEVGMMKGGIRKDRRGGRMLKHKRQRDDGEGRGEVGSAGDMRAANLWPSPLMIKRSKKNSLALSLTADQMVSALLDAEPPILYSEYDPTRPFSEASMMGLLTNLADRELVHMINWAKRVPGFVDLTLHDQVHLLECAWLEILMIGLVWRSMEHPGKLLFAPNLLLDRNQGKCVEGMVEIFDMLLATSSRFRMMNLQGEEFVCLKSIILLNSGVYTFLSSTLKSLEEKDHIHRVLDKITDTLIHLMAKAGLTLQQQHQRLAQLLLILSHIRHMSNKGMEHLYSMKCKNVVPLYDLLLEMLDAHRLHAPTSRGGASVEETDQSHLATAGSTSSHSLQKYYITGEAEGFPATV
# Estrogen receptor beta (Homo sapiens), sequence (Q92731 whole entry, looked up): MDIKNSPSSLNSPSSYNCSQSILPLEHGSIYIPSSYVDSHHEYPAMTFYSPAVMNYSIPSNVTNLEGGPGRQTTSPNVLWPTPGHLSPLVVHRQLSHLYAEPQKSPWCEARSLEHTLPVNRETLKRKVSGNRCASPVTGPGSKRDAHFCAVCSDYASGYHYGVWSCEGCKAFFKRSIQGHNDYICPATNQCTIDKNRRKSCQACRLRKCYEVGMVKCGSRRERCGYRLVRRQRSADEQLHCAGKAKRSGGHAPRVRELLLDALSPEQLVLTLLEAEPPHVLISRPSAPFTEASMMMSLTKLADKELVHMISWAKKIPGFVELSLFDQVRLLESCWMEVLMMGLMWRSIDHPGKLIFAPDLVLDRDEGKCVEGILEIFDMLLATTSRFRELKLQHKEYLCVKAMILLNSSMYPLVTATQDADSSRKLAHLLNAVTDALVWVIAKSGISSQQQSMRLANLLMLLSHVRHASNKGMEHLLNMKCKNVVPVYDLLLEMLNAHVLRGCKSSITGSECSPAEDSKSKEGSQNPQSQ
# Androgen receptor (Homo sapiens), sequence (P10275 whole entry, looked up): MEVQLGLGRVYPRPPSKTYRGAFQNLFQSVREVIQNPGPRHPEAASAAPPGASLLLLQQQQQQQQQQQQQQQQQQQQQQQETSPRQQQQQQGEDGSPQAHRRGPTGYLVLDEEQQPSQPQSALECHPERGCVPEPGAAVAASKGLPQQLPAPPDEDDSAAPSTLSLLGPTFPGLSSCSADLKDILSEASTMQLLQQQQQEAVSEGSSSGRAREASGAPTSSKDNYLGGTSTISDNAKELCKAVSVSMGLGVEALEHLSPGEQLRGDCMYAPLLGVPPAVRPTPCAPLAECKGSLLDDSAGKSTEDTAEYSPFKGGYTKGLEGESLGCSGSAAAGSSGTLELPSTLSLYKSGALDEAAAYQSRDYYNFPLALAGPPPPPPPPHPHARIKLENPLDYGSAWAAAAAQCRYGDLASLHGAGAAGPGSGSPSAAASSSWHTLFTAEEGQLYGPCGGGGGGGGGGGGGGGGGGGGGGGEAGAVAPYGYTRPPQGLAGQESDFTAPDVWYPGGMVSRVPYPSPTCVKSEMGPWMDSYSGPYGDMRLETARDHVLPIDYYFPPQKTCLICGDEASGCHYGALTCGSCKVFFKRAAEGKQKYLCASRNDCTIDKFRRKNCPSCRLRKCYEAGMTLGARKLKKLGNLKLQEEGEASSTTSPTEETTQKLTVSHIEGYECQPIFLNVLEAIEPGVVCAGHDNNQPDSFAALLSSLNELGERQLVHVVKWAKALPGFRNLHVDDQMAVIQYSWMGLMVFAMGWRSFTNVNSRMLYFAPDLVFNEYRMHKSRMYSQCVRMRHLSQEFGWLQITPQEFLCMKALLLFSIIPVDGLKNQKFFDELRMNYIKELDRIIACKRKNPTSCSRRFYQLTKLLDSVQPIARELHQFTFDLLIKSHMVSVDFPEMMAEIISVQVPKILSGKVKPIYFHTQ
# Thyrotropin receptor (Homo sapiens), sequence (P16473 whole entry, looked up): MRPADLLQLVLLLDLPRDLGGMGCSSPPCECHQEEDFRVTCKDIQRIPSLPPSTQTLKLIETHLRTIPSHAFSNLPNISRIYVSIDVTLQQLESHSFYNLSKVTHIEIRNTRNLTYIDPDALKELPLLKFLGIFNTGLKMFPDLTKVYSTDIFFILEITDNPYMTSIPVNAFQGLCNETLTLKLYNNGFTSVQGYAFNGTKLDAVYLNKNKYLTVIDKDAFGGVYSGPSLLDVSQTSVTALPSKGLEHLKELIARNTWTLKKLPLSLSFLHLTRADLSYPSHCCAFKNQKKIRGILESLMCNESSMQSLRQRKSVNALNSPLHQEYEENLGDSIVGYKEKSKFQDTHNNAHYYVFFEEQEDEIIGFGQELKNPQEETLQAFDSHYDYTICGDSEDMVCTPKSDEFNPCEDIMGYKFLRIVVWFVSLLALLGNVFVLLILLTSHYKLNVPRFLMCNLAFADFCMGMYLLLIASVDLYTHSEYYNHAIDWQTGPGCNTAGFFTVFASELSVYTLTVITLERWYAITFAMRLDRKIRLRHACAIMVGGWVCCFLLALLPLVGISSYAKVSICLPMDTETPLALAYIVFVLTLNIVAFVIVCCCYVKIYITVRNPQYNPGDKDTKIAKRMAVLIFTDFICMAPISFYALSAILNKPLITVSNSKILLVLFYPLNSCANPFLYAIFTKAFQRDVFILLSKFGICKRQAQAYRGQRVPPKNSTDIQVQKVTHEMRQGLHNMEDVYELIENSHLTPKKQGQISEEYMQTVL
Compound,Potency [1],Potency [2],Potency [3],Potency [4],Potency [5],Potency [6],Potency [7],Potency [8],Potency [9],Potency [10],Potency [11],outcome [12],Potency [13],Potency [14],Potency [15],Potency [16],Potency [17],Potency [18]
Oc1ccc(Cl)c(Cl)c1Cl,inactive,inactive,inactive,inactive,inactive,inactive,inactive,inactive,inactive,inactive,inactive,inactive,inactive,–,–,–,–,–
O=S(=O)(O)C(F)(F)C(F)(F)C(F)(F)C(F)(F)F,inactive,inactive,inactive,inactive,inactive,inactive,57.8 µM (active),inactive,–,–,inactive,inactive,inactive,inactive,578 nM (active),–,–,–
IC(I)=C(I)I,–,inactive,inactive,7.7 µM (active),–,inactive,–,–,–,–,21.7 µM (active),inactive,inactive,21.7 µM (active),inactive,15.4 µM (active),27.3 µM (active),inactive
Nc1ccc([N+](=O)[O-])cc1[N+](=O)[O-],inactive,inactive,inactive,–,–,inactive,inactive,inactive,inactive,–,inactive,inactive,inactive,–,inactive,–,inactive,inactive
CC/C(=N\OC/C=C/Cl)C1=C(O)CC(C2CCOCC2)CC1=O (stereo not drawn),inactive,inactive,inactive,inactive,inactive,inactive,inactive,inactive,inactive,inactive,inactive,inactive,inactive,–,–,–,–,–
O=C(CBr)c1ccccc1,inactive,inactive,inactive,inactive,–,–,34.6 µM (active),–,–,inactive,inactive,inactive,inactive,inactive,inactive,–,inactive,–
CC1CC(CC2CCC(N)C(C)C2)CCC1N (stereo not drawn),–,inactive,inactive,–,–,inactive,–,–,–,27.8 µM (active),inactive,inactive,inactive,–,inactive,inactive,inactive,inactive
N#Cc1cc(I)c(O)c(I)c1,–,inactive,inactive,–,inactive,inactive,–,–,–,–,inactive,inactive,–,inactive,–,54.5 µM (active),–,inactive
CCC(Cl)CCl (stereo not drawn),–,inactive,inactive,inactive,inactive,–,inactive,–,inactive,inactive,inactive,inactive,inactive,inactive,inactive,–,inactive,–
O=C(O)CC(Cl)C(=O)O (stereo not drawn),inactive,inactive,inactive,inactive,inactive,inactive,inactive,inactive,inactive,inactive,inactive,inactive,inactive,inactive,–,–,–,–
C=CC(=O)OC(C)(C)C,inactive,inactive,inactive,inactive,–,–,inactive,inactive,inactive,inactive,inactive,inactive,inactive,–,–,–,–,–
O=C(O)C1(c2ccc3c(c2)OC[C@H](Cc2ccc(-c4ccccc4)cc2)[C@H]3O)CCCC1,inactive,inactive,inactive,inactive,–,inactive,–,–,–,–,–,inactive,inactive,27.3 µM (active),–,–,–,–
CCC(C)(NC(=O)c1cc(Cl)c(C)c(Cl)c1)C(=O)CCl (stereo not drawn),–,inactive,inactive,43.5 µM (active),21.8 µM (active),inactive,inactive,–,19.4 µM (active),–,–,inactive,–,61.5 µM (active),inactive,–,inactive,–
COC(N)=O,inactive,inactive,inactive,inactive,–,inactive,inactive,inactive,inactive,inactive,inactive,–,–,–,inactive,–,inactive,–
C=CC(=O)OC,inactive,inactive,inactive,inactive,inactive,inactive,inactive,inactive,inactive,–,inactive,inactive,inactive,inactive,–,–,–,–
O=C(Nc1ccccc1)Nc1ccnc(Cl)c1,–,4.33 µM (active),inactive,–,–,inactive,2.17 µM (active),–,–,61.1 µM (active),inactive,inactive,–,–,–,43.3 µM (active),24.3 µM (active),inactive
O=S1OC[C@@H]2[C@H](CO1)[C@]1(Cl)C(Cl)=C(Cl)[C@@]2(Cl)C1(Cl)Cl (stereo partly drawn),–,inactive,inactive,inactive,inactive,inactive,–,–,–,inactive,inactive,inactive,inactive,inactive,inactive,48.6 µM (active),inactive,inactive
C=CC[C@]1(O)CC[C@H]2[C@@H]3CCC4=CC(=O)CCC4=C3C=C[C@@]21C,–,inactive,inactive,–,–,inactive,13.3 µM (active),inactive,–,–,inactive,inactive,–,inactive,inactive,–,–,–
CCCCCCCCOC(=O)c1ccc(C(=O)OCCCCCCCC)c(C(=O)OCCCCCCCC)c1,inactive,inactive,inactive,inactive,–,inactive,inactive,inactive,inactive,–,inactive,inactive,inactive,–,–,–,–,–
COc1c(C(C)(C)C)cc([N+](=O)[O-])c(C)c1[N+](=O)[O-],inactive,inactive,inactive,inactive,inactive,–,–,–,inactive,inactive,inactive,–,–,inactive,inactive,–,–,–
O=S(=O)(Cl)c1ccccc1,inactive,inactive,inactive,inactive,inactive,inactive,–,–,–,inactive,inactive,inactive,inactive,inactive,–,–,–,–
